# Where a name gives a salt, the structure may show the parent alone. ± gives the standard deviation of the averaged measurements. Over roughly 1,900 compounds, “normalised cell viability (NPI; 0 = phenylarsine oxide control, 1 = DMSO control)” has its median near 1; the lowest 2% begin near 0.039. This is one part of a sample in which the lowest values are shown more often than they occur.
# Tested on: NCI-H1944
# Test: normalised cell viability (NPI; 0 = phenylarsine oxide control, 1 = DMSO control) (fraction of DMSO control); NCI-H1944 is a non-small cell lung cancer line; higher = more viable cells (less compound toxicity)
# Settings: 6 days
# [1] = glucocorticoid arm: hydrocortisone 2.75 uM co-treatment, compound 1 µM
# [2] = glucocorticoid arm: hydrocortisone 2.75 uM co-treatment, compound 5 µM
# [3] = glucocorticoid arm: hydrocortisone 2.75 uM pre-treated 2 days and continued, compound 1 µM
# [4] = glucocorticoid arm: hydrocortisone 2.75 uM pre-treated 2 days and continued, compound 5 µM
# [5] = glucocorticoid arm: vehicle, compound 1 µM
# [6] = glucocorticoid arm: vehicle, compound 5 µM
# 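Also: CTB read-out in 384-well plates, triplicate wells, NPI normalised per plate against 1 µM phenylarsine oxide (0) and 0.1% DMSO (1) controls.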
smiles,measurement,setting,value
O=c1[nH]c(=O)n([C@H]2C[C@H](O)[C@@H](CO)O2)cc1/C=C/Br [(E)-5-(2-Bromovinyl)-2'-deoxyuridine],normalised cell viability,[1],1.013 ± 0.0058
same,normalised cell viability,[2],1.01 ± 0.01
same,normalised cell viability,[3],1.003 ± 0.0061
same,normalised cell viability,[4],1.015 ± 0.0071
same,normalised cell viability,[5],0.9783 ± 0.0055
same,normalised cell viability,[6],0.9897 ± 0.0049
C[C@@H](NC(=O)/C(C#N)=C/c1ccc(O)c(O)c1)c1ccccc1 [Tyrphostin AG 527],normalised cell viability,[1],1.013 ± 0.0058
same,normalised cell viability,[2],0.9963 ± 0.0038
same,normalised cell viability,[3],0.879 ± 0.22
same,normalised cell viability,[4],0.999 ± 0.011
same,normalised cell viability,[5],1.003 ± 0.0058
same,normalised cell viability,[6],1.003 ± 0.0061
C[C@H](NC(=O)/C(C#N)=C/c1cccc(Br)n1)c1ccccc1,normalised cell viability,[1],1.01 ± 0.012
same,normalised cell viability,[2],1.06 ± 0.032
same,normalised cell viability,[3],1.02 ± 0.017
same,normalised cell viability,[4],1.048 ± 0.0075
same,normalised cell viability,[5],0.9985 ± 0.0098
same,normalised cell viability,[6],0.0147 ± 0.011
CCC[C@H](NC(=O)/C(C#N)=C/c1cccc(Br)n1)c1ccccc1,normalised cell viability,[1],1.017 ± 0.0058
same,normalised cell viability,[2],0.726 ± 0.1
same,normalised cell viability,[3],1.02 ± 0.01
same,normalised cell viability,[4],1.09 ± 0.025
same,normalised cell viability,[5],0.996 ± 0.0046
same,normalised cell viability,[6],0.339 ± 0.026
CN/C(=N\c1ccc(C2=NNC(=O)CC2C)cc1)NC#N (configuration not stated),normalised cell viability,[1],0.9943 ± 0.0046
same,normalised cell viability,[2],0.992 ± 0.018
same,normalised cell viability,[3],0.875 ± 0.22
same,normalised cell viability,[4],0.9957 ± 0.0051
same,normalised cell viability,[5],0.995 ± 0.005
same,normalised cell viability,[6],0.997 ± 0.0052
CCN1C(=CC(C)=O)Sc2ccc(OC)cc21,normalised cell viability,[1],0.982 ± 0.01
same,normalised cell viability,[2],0.823 ± 0.013
same,normalised cell viability,[3],0.994 ± 0.017
same,normalised cell viability,[4],0.839 ± 0.021
same,normalised cell viability,[5],1.01 ± 0.01
same,normalised cell viability,[6],0.983 ± 0.017
Cc1cc(N2CCOCC2)cc2[nH]c(-c3c(NCC(O)c4cccc(Cl)c4)cc[nH]c3=O)nc12 (configuration not stated),normalised cell viability,[1],0.277 ± 0.0085
same,normalised cell viability,[2],0.205 ± 0.011
same,normalised cell viability,[3],0.3733 ± 0.0021
same,normalised cell viability,[4],0.267 ± 0.0095
same,normalised cell viability,[5],0.753 ± 0.051
same,normalised cell viability,[6],0.263 ± 0.036
CCCCCCCCCCCCCCCC(=O)NCC(COP(=O)([O-])OCC[N+](C)(C)C)OCC (racemic) [rac-2-Ethoxy-3-hexadecanamido-1-propylphosphocholine],normalised cell viability,[1],1.01 ± 0.01
same,normalised cell viability,[2],1.09 ± 0.023
same,normalised cell viability,[3],1.007 ± 0.0058
same,normalised cell viability,[4],1.113 ± 0.0058
same,normalised cell viability,[5],1.013 ± 0.0058
same,normalised cell viability,[6],1.02 ± 0.011
CN1CCC[C@@H]1Cc1c[nH]c2ccc(CCS(=O)(=O)c3ccccc3)cc12 [Eletriptan HBr],normalised cell viability,[1],1.013 ± 0.0058
same,normalised cell viability,[2],1.03 ± 0.015
same,normalised cell viability,[3],1.01 ± 0.01
same,normalised cell viability,[4],1.02 ± 0.021
same,normalised cell viability,[5],1.002 ± 0.0067
same,normalised cell viability,[6],1.002 ± 0.0072
COc1ccccc1N1CCN(CCCCNC(=O)c2ccc3ccccc3c2)CC1,normalised cell viability,[1],0.9887 ± 0.0098
same,normalised cell viability,[2],0.984 ± 0.026
same,normalised cell viability,[3],0.998 ± 0.014
same,normalised cell viability,[4],0.988 ± 0.032
same,normalised cell viability,[5],0.9913 ± 0.0029
same,normalised cell viability,[6],0.961 ± 0.033
COc1ccc(NC(=O)c2ccc(-c3ccc(-c4noc(C)n4)cc3C)cc2)cc1N1CCN(C)CC1,normalised cell viability,[1],1.006 ± 0.0063
same,normalised cell viability,[2],0.000294 ± 0.00029
same,normalised cell viability,[3],1.02 ± 0.01
same,normalised cell viability,[4],0.00887 ± 0.01
same,normalised cell viability,[5],0.9987 ± 0.0023
same,normalised cell viability,[6],0.000181 ± 0.0015
CCCCCCCCCCCCCCCc1cccc(O)c1C(=O)O [Anacardic acid],normalised cell viability,[1],1 ± 0.015
same,normalised cell viability,[2],1.02 ± 0.0063
same,normalised cell viability,[3],1.01 ± 0.012
same,normalised cell viability,[4],1.02 ± 0.022
same,normalised cell viability,[5],1 ± 0.024
same,normalised cell viability,[6],1.01 ± 0.019
S=C(S)N1CCCC1 [Ammonium pyrrolidinedithiocarbamate],normalised cell viability,[1],1 ± 0.015
same,normalised cell viability,[2],0.994 ± 0.024
same,normalised cell viability,[3],1.01 ± 0.018
same,normalised cell viability,[4],1.004 ± 0.01
same,normalised cell viability,[5],1.002 ± 0.0076
same,normalised cell viability,[6],0.416 ± 0.095
N=c1ccn2c(n1)O[C@H]1[C@H](O)[C@@H](CO)O[C@H]12 [Ancitabine hydrochloride],normalised cell viability,[1],0.16 ± 0.012
same,normalised cell viability,[2],0.103 ± 0.012
same,normalised cell viability,[3],0.652 ± 0.079
same,normalised cell viability,[4],0.211 ± 0.0064
same,normalised cell viability,[5],0.0511 ± 0.0082
same,normalised cell viability,[6],0.0465 ± 0.00057
FC(F)c1nc2ccccc2n1-c1nc(N2CCOCC2)nc(N2CCOCC2)n1,normalised cell viability,[1],0.649 ± 0.029
same,normalised cell viability,[2],0.627 ± 0.013
same,normalised cell viability,[3],0.603 ± 0.038
same,normalised cell viability,[4],0.702 ± 0.054
same,normalised cell viability,[5],0.691 ± 0.048
same,normalised cell viability,[6],0.831 ± 0.028
Nc1cc(C(F)(F)F)c(-c2cc(N3CCOCC3)nc(N3CCOCC3)n2)cn1,normalised cell viability,[1],0.6 ± 0.048
same,normalised cell viability,[2],0.203 ± 0.0045
same,normalised cell viability,[3],0.713 ± 0.038
same,normalised cell viability,[4],0.411 ± 0.029
same,normalised cell viability,[5],0.613 ± 0.059
same,normalised cell viability,[6],0.0297 ± 0.0061
CS(=O)(=O)N1CCc2c(-c3cnc(N)nc3)nc(N3CCOCC3)nc21,normalised cell viability,[1],0.528 ± 0.021
same,normalised cell viability,[2],0.513 ± 0.01
same,normalised cell viability,[3],0.552 ± 0.058
same,normalised cell viability,[4],0.627 ± 0.034
same,normalised cell viability,[5],0.491 ± 0.024
same,normalised cell viability,[6],0.651 ± 0.064
CSc1nc(N)c2ncn([C@@H]3O[C@H](COP(=O)(O)OP(=O)(O)O)[C@@H](O)[C@H]3O)c2n1 [2-Methylthioadenosine diphosphate trisodium],normalised cell viability,[1],1.007 ± 0.0058
same,normalised cell viability,[2],1.02 ± 0.026
same,normalised cell viability,[3],1.01 ± 0.012
same,normalised cell viability,[4],1.06 ± 0.082
same,normalised cell viability,[5],0.9917 ± 0.0072
same,normalised cell viability,[6],1 ± 0.017
C[C@@H]1C(=O)O[C@H]2C[C@@]34[C@H]5C[C@@H](C(C)(C)C)[C@]36[C@@H](OC(=O)[C@@H]6O)O[C@@]4(C(=O)O5)[C@]21O [Ginkgolide A],normalised cell viability,[1],0.9947 ± 0.0084
same,normalised cell viability,[2],0.986 ± 0.01
same,normalised cell viability,[3],0.994 ± 0.016
same,normalised cell viability,[4],0.997 ± 0.02
same,normalised cell viability,[5],1.002 ± 0.0072
same,normalised cell viability,[6],0.9947 ± 0.0051
CCc1c(C(=O)NCCc2ccc(N3CCCCC3)cc2)[nH]c2ccc(Cl)cc12,normalised cell viability,[1],1.01 ± 0.018
same,normalised cell viability,[2],0.993 ± 0.021
same,normalised cell viability,[3],1.027 ± 0.0058
same,normalised cell viability,[4],0.999 ± 0.011
same,normalised cell viability,[5],1 ± 0.0095
same,normalised cell viability,[6],0.982 ± 0.012
NCC=CC(=O)O (stereo in doubt) [cis-4-Aminocrotonic acid],normalised cell viability,[1],0.992 ± 0.0092
same,normalised cell viability,[2],0.993 ± 0.015
same,normalised cell viability,[3],0.9857 ± 0.0042
same,normalised cell viability,[4],0.9765 ± 0.0092
same,normalised cell viability,[5],0.973 ± 0.0079
same,normalised cell viability,[6],0.9753 ± 0.0086
C[C@H]1C[C@H]2[C@@H]3CCC4=CC(=O)C=C[C@]4(C)[C@@]3(Cl)[C@@H](O)C[C@]2(C)[C@@]1(O)C(=O)CO [Beclomethasone],normalised cell viability,[1],0.998 ± 0.0017
same,normalised cell viability,[2],1.02 ± 0.01
same,normalised cell viability,[3],1.01 ± 0.01
same,normalised cell viability,[4],1
same,normalised cell viability,[5],0.803 ± 0.031
same,normalised cell viability,[6],0.738 ± 0.039

# Reference: the supplement of paper PMC8285479
